High-throughput results from PubChem BioAssay.
RBX1-CUL1 inh: inhibitors of human ROC1-CUL1 ubiquitin ligase activity. E3 ubiquitin-protein ligase RBX1 (Homo sapiens) + Cullin-1 (Homo sapiens), P62877+Q13616. in vitro K48 di-Ub FRET, acceptor:donor ratio, 45 min. inhibition, % at 10 µM. 140,000 compounds, 0.6% hits; in the data active = inhibition above about 25%
Target sequence (P62877 whole entry, looked up): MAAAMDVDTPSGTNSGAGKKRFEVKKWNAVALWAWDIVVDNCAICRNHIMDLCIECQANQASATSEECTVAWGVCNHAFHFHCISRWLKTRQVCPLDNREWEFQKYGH
Target sequence (Q13616 whole entry, looked up): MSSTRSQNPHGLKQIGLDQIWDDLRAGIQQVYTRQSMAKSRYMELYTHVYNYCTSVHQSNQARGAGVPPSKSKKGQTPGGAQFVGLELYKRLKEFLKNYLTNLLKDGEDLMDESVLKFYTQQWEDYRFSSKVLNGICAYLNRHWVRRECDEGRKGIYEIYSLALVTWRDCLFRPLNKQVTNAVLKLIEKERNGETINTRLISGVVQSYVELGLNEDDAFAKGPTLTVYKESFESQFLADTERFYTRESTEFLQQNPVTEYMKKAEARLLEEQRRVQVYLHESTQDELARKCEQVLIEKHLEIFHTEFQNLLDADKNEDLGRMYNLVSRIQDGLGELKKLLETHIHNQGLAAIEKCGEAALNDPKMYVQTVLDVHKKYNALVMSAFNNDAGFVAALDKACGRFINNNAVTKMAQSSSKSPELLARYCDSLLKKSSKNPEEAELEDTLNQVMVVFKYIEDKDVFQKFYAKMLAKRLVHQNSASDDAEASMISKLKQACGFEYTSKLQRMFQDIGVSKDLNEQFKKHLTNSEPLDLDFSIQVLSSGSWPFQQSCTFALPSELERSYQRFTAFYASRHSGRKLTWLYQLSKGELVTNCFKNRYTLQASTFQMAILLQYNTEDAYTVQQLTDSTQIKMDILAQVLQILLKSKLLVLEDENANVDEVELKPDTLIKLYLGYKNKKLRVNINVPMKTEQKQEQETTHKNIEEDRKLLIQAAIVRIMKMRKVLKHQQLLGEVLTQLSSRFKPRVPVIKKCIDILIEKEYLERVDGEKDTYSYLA
* hit, by the source's call. This excerpt belongs to a sample that is enriched for hits.

SMILES	RBX1-CUL1 inh
Cc1c(Cl)cccc1N1C(=O)/C(=C/c2cccn2-c2cccc(C(=O)O)c2)C(=O)NC1=S	101*
CC1=NN(c2ccc(C)cc2C)C(=O)C1=Nc1ccc(N(C)C)cc1	-4
CC1=NC(=O)CC(c2c(Cl)cccc2Cl)C1C(=O)OC1CCCC1 (stereo not given)	-11
CCOC(=O)c1ccc(NC(=O)COc2c(Br)cc(/C=C3/C(=O)NC(=O)N(c4cccc(C)c4)C3=O)cc2OCC)cc1	4
CC(NC(=O)c1ccccc1F)c1ccccc1 (stereo not given)	-12
Cc1ccc(C(=O)Nc2ccc(F)cc2)cc1S(=O)(=O)N1CCOCC1	-4
COc1cc(/C=C2/C(=O)NN(c3ccc(Br)cc3)C2=O)cc(Br)c1OC	7
Nc1c(C(=O)Nc2ccccc2I)sc2nc3c(cc12)CCCCC3	5
O=C1c2cc(S(=O)(=O)O)ccc2C(=O)c2c(Cl)cccc21	-3
CC(C)c1cc(C(C)C)c(S(=O)(=O)N2CCN(C/C=C/c3ccccc3)CC2)c(C(C)C)c1	-11
CCN(CC)C(=O)CSC1=NC(=N)C(c2ccccc2)C(=O)N1 (stereo not given)	9
COCCNC1CCN(c2cccc(NC(=O)CCCc3ccccc3)c2)CC1	2
COc1ccc(S(=O)(=O)Nc2ccc(NC(C)=O)cc2)c(Cl)c1Cl	-4
O=C1CCC(CCC(=O)N2CCCC(C(=O)c3cccnc3)C2)(Cc2cccc3ccccc23)N1 (stereo not given)	-10
CC1=NOC(=O)/C1=C\c1ccc(N(C)C)cc1	1
COc1cccc([C@@H]2Nc3ccc(C(=O)O)cc3[C@@H]3C=CC[C@@H]32)c1OC	-12
CC(C)(C)c1ccc(S(=O)(=O)Nc2cc(SCC(=O)O)c(O)c3ccccc23)cc1	92*
O=C1C2C(c3ccc(Br)cc3)OC3(C(=O)c4ccccc4C3=O)C2C(=O)N1c1ccc([N+](=O)[O-])cc1 (stereo not given)	4
C=CCN1C(=O)/C(=C/c2cc(Br)cc(OC)c2OC)C(=O)NC1=S	-1
O=C(O)CCC(=O)NNc1ccc([N+](=O)[O-])cc1	-2
CCOC(=O)C#CCN1C(=O)c2ccccc2C1=O	40*
COc1cccc(C=Nc2ccc(C(N)=O)cc2)c1O	3
COC(=O)c1ccc([C@H]2Nc3ccc(S(=O)(=O)Nc4ccc(C)cc4)cc3[C@H]3C=CC[C@H]32)cc1	11
Cc1ccccc1NC(=O)CN1C(=O)S/C(=C/c2ccccc2)C1=O	-1
COc1ccc(CC(=O)NCC2CCCN(C(=O)CSC)C2)cc1 (stereo not given)	-5
SMILES	RBX1-CUL1 inh
O=C1NC(=S)N(c2ccc(Cl)cc2)C(=O)/C1=C/c1cccn1-c1cccc(C(=O)O)c1	25*
CCOc1cc(/C=C2\C(=O)NN(c3ccccc3)C2=O)cc(Cl)c1OCc1ccc(Cl)cc1	7
c1ccc(NC2CCCN(C3CCOCC3)C2)cc1 (stereo not given)	9
COc1ccc(C2C3=C(N=c4s/c(=C/c5cccc(OC)c5O)c(=O)n42)c2ccccc2CC3)cc1 (stereo not given)	-9
Cn1c2c(sc1=NC(=O)c1ccco1)CCc1ccccc1-2	5
c1ccc2c(Sc3cccc4ccccc34)cccc2c1	-7
CN1CCCCC1CCNC(=O)c1ccc(NCc2cccnc2)nc1 (stereo not given)	-3
CC(=O)c1cccc(OCc2cc(C(=O)N3CCSCC3)n[nH]2)c1	5
Cc1ccc(C2C3=C(CCCC3=O)N(c3cccc(Cl)c3)C(=N)C2C(=O)c2ccccc2)cc1 (stereo not given)	1
COc1ccc(NC(C)=O)cc1[N+](=O)[O-]	2
O=C(CSc1nc2scc(-c3ccco3)c2c(=O)n1-c1ccccc1)c1ccc(F)cc1	97*
COc1ccccc1-c1nn2c(-c3ccccc3)nnc2s1	-1
CC1=NOC(=O)/C1=C\c1ccc(-c2cc(Cl)ccc2Cl)o1	97*
CCc1ccc(N2NC(=O)/C(=C/c3ccc(-c4ccc(S(=O)(=O)Nc5nccs5)cc4)o3)C2=O)cc1	93*
Cc1cc(Br)ccc1NC(=O)CN1CCC(C)CC1	98*
COC(=O)c1ccccc1Oc1ncccc1N	7
Cn1c(=O)c2c(nc(NCCN)n2Cc2ccc(Cl)cc2)n(C)c1=O	27*
COC12C=CC(CC1)C1=C2C(=O)c2c(OC(=O)c3ccccc3)ccc(OC(=O)c3ccccc3)c2C1=O (stereo not given)	71*
O=C1/C(=C/c2ccoc2)CCC/C1=C\c1ccoc1	97*
CC(C)(C)c1ccc(CN2CCN(c3ccnc4cc(Cl)ccc34)CC2)cc1	1
Cc1cc(-c2ccccc2)nn1-c1nc2ccccc2s1	-3
COc1cc(C(C2C(=O)Oc3ccc(C)cc3C2=O)C2C(=O)Oc3ccc(C)cc3C2=O)cc(OC)c1OC (stereo not given)	4
COC(=O)[C@H]1CC2C(=O)C=C(c3ccccc3)C1N2C (stereo not given in full)	39*
CC1C(=NC(=O)CSc2nc(-c3ccccc3)c(-c3ccccc3)o2)C(=O)N(c2ccccc2)N1C (stereo not given)	52*
O=C(O)c1cc2c3c(c1)C1CC=CC1C(c1ccc(Br)cc1)N3CC1CC=CC21 (stereo not given)	102*
SMILES	RBX1-CUL1 inh
Cc1nc(N2CCC(C(=O)NCC3OCCc4ccccc43)CC2)nc2cc(S(C)(=O)=O)ccc12 (stereo not given)	3
CC(=O)NCc1ccc(OC(C)=O)c(OC(C)=O)c1	2
COc1cccc(NS(=O)(=O)c2ccc3c(c2)C(=O)C(C(=O)NC2CCCCC2)C=N3)c1 (stereo not given)	-2
Nc1c(C(=O)c2ccccc2)sc2nc(-c3ccccc3)ccc12	-3
COc1cc(/C=C2/SC(=S)N(CC(=O)O)C2=O)ccc1OC(=O)c1ccc(C)cc1	93*
CCOC(=O)C(C#N)Cc1csc2ccc(Cl)cc12 (stereo not given)	2
Cc1cc(/C=C2/C(=O)NC(=S)N(c3ccc(F)cc3)C2=O)c(C)n1-c1ccc(O)cc1	10
CC1=C(C#N)C(=O)N(CCc2ccccc2)C(=O)/C1=C/c1ccc(-c2ccc(S(N)(=O)=O)cc2)o1	26*
Cc1ccc(-n2c(-c3ccncc3)n[nH]c2=S)cc1	7
Cc1nc(N2CCN(C)CC2)nc2c1C(=O)CC(c1ccc(F)cc1)C2 (stereo not given)	11
O=C(NC1CCCc2nc(-c3cccnc3)ncc21)c1ncoc1C1CC1 (stereo not given)	0
Cc1ccc(C(=O)N/N=C/c2ccc(-c3ccc(Cl)cc3)o2)cc1	-2
CC(=O)Nc1ccc(CNC2CCCN(c3nc4ccccc4s3)C2)cc1 (stereo not given)	-4
COc1ccc(-c2csc3ncn(CC(=O)Nc4cccc5ccccc45)c(=O)c23)cc1OC	0
O=C(c1coc(COc2cccc3cccnc23)n1)N1CC[C@@H]2CCCC[C@H]2C1	57*
CC(C)(C)c1ccc(S(=O)(=O)Nc2ccc(O)c(C(=O)O)c2)cc1	4
Nc1nonc1CC(=O)Nc1ccc(Br)cc1	-1
O=C1/C(=C/c2ccc(O)cc2)CS(=O)(=O)c2ccccc21	6
Cc1nc(CN(C)C(=O)c2cccc(OC3CCN(C(=O)C4CC4)CC3)c2)cs1	2
CCOC(=O)c1sc(NC(=O)C(F)(F)F)c(C#N)c1C	8
